Screens from PubChem.
In the library only some 2.9% were active in any assay of this set; here they are far more common.
Beta2AR agonist = human beta-2 adrenergic receptor agonism by FAP; P07550; Am2.2-beta2AR cells, FAP receptor internalization, flow cytometry; response, % (no concentration beside the values); 340,000 compounds, 0.43% hits; AID 504454;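 active = response above a set limit, near 3 SD of response in nonfluorescent compounds, cut at about 42% in these data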
Target sequence (P07550 whole entry, looked up): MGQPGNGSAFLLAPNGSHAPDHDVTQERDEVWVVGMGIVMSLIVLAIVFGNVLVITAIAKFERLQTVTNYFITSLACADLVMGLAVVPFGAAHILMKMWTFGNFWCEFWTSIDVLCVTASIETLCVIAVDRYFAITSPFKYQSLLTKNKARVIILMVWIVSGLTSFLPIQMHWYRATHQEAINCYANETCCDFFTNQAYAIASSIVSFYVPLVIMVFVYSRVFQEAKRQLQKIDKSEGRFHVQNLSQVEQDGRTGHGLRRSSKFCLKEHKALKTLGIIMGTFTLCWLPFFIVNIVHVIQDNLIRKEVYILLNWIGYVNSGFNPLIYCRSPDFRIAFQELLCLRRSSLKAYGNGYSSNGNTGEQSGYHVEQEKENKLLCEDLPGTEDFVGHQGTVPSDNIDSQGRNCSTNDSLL
PP1 inh = PP1-alpha (human) inhibition in PP5 counter-screen | P62136 | purified PP1alpha, OMFP fluorescence | inhibition, % at 6.7 µM | 320,000 compounds, 0.9% hits;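 active = inhibition above the mean inhibition of all tested compounds plus 3 SD, computed separately for each screening campaign, cut at about 15% in these data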
NadD block = blocks S. aureus nicotinate mononucleotide adenylyltransferase. purified NadD enzyme, colorimetric absorbance read-out. 360,000 compounds, 0.78% hits. inhibition, % at 20 µM. AID 602399; in the data active = inhibition above about 26%
GRK2 inh = inhibitors of human GRK2 displacing RNA aptamer; 330,000 compounds, 0.59% hits; AID 488847; inhibition of aptamer binding, % at 10 µM; bead flow cytometry, FAM-aptamer displacement from GRK2; P25098;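 active = inhibition of aptamer binding above 40%, roughly 3 SD of noise, on plates passing a quality check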;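 note: median bead fluorescence of bound FAM aptamer so fluorescent compounds give negative values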
Exocytosis inh = lytic granule exocytosis inhibition. TALL-104 LAMP-1 surface exposure, flow cytometry; cells stimulated with thapsigargin and PMA. inhibition, % at 10 µM. 360,000 compounds, 0.66% hits;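 active = inhibition above about 55%, limit read from the data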
PP1 inh confirm = human PP1 phosphatase inhibition, confirmation. 1,900 compounds, 52% hits. purified PP1alpha, OMFP substrate fluorescence. inhibition, % at 6.7 µM. shares compounds with PP1 inh. AID 2358;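 active = mean PP1 inhibition above a set limit taken from the earlier primary screen, cut at about 15% in these data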
PP5 counter = counter-screen for PP1 inhibitors: human PP5 phosphatase inhibition; purified PP5c, OMFP fluorescence; shares compounds with PP1 inh; 1,900 compounds, 4% hits; inhibition, % at 6.7 µM;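 active = mean PP5 inhibition over triplicate wells above about 9.5% taken from the earlier PP1 screen, limit read from the data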
Numbers without * were called inactive; nt = no result shown.

SMILES | Beta2AR agonist | PP1 inh | NadD block | GRK2 inh | Exocytosis inh | PP1 inh confirm | PP5 counter
O=C(NCC1CCCO1)C1CCN(S(=O)(=O)c2ccc(Br)cc2)CC1 (configuration not stated) | -4 | 3 | -2 | 0 | -2 | nt | nt
O=C(O)C1Nc2ccc(OC(F)(F)F)cc2C2C=CCC12 (configuration not stated) | nt | 22* | nt | 29 | nt | 4 | -1
Cc1ccc(NC(=O)CSc2nc3ccccc3nc2N2CCCC2)cc1 | -4 | 2 | 0 | 1 | 3 | nt | nt
Cc1ccc(C(=O)NC(Cc2cccc(F)c2)C(=O)O)cc1 (configuration not stated) | 1 | nt | -1 | 0 | -2 | nt | nt
COc1ccc(C(CNC(=O)COc2ccc(F)cc2Cl)N2CCOCC2)cc1 (configuration not stated) | -24 | nt | -2 | nt | -6 | nt | nt
C#CCNC(=O)C1CCN(c2ccc(S(=O)(=O)N3CCOCC3)cc2Cl)CC1 | 5 | -4 | -6 | 1 | 3 | nt | nt
COc1ccc(C2C(C(=O)c3ccco3)=C(O)C(=O)N2CCc2ccccc2)cc1OC (configuration not stated) | -3 | 30* | 10 | 2 | 0 | 29* | -2
CCc1cc2c(=O)oc(-c3ccc(Br)cc3)nc2s1 | 12 | nt | -5 | nt | -11 | nt | nt
COc1ccc(/C=C2\SC(=S)N(CCC(=O)Nc3ccc(O)cc3)C2=O)cc1 | 1 | 2 | 9 | 0 | 1 | nt | nt
CCCCN(CCCC)CCNC(=O)CN1C(=O)COc2ccc(S(=O)(=O)N3CCC(C)CC3)cc21 | -3 | -4 | -6 | 0 | -1 | nt | nt
O=C(Cc1ccccc1Cl)Nc1ccc(S(=O)(=O)Nc2nccs2)cc1 | -7 | 0 | -2 | 4 | -3 | nt | nt
Oc1c(C(Nc2nc3ccccc3s2)c2ccco2)ccc2cccnc12 (configuration not stated) | 3 | 29* | 35* | 0 | 11 | 19* | -5
Oc1ccc(/C=N/Nc2ccc(Cl)nn2)c(O)c1O | 92* | 18* | -1 | 6 | 3 | 38* | -6
Cc1ccc(N2C(=O)[C@@H]3C(c4cccnc4)=NO[C@@H]3C2=O)c(C)c1 | 2 | -6 | 3 | 0 | -7 | nt | nt
O=C(COc1ccc(Br)cc1)N(Cc1ccco1)C1CCS(=O)(=O)C1 (configuration not stated) | -3 | -3 | 6 | 2 | -5 | nt | nt
O=C(Nc1nc(-c2ccccn2)cs1)c1ccc(Cl)s1 | -18 | 31* | 0 | 0 | 8 | 29* | 4
O=C(O)COc1ccccc1/C=N/NC(=O)C(O)c1ccccc1 (configuration not stated) | -3 | nt | 4 | 4 | -1 | nt | nt
Cc1ccc(C)c(Cn2nnc3c(=O)[nH]c(C4CCN(S(=O)(=O)c5ccc(S(=O)(=O)NC6CC6)cc5)CC4)nc32)c1 | 10 | 18* | 26 | 2 | -6 | 15* | 5
N#CC1(C#N)CC(C=O)=C(N)C1(C#N)CC(=O)C12CC3CC(CC(C3)C1)C2 (configuration not stated) | 10 | 0 | 5 | 0 | -6 | nt | nt
Cc1ccc(NC(=O)Cc2nnc(SCC(=O)NC3CCCC3)n2C)c(C)c1 | -4 | -4 | 4 | 1 | -10 | nt | nt
O=C(O)c1ccccc1N/N=C/c1cc(Br)cc(Br)c1O | 16 | 23* | 5 | 3 | -2 | 11 | -1
COc1ccc(NC(=O)CSc2nc(O)cc(=O)n2-c2ccccc2OC)cc1 | -6 | 21* | -1 | 4 | 6 | 1 | -3
Cc1ccc(Oc2nnc(-c3ccc(C)cc3)c3ccccc23)cc1 | -7 | 41* | 8 | 33 | 0 | -8 | -8
Cc1cccc(C)c1NC(=O)C1(C)CN(S(C)(=O)=O)CC(=O)N1Cc1ccco1 (configuration not stated) | nt | nt | nt | nt | -4 | nt | nt
COc1ccc(NC(=O)c2c(C)cc(=O)oc2C)c(OC)c1 | 5 | 36* | -1 | 0 | 5 | -7 | -5
Cc1ccccc1NC(=O)CN1C(=O)N/C(=C\c2ccccc2OCc2ccc(C(=O)O)cc2)C1=O | 2 | 18* | 13 | 4 | -2 | 16* | -7
